Source: PubChem BioAssay (Tox21)
Inconclusive results are not listed. Activity calls are given as the source filed them. Unless noted, calls come from the whole dose curve.

Assays:
[1] = Nuclear factor erythroid 2-related factor 2/antioxidant responsive element (Nrf2/ARE) small molecule agonists: qHTS cell viability counter screen in human keratinocytes (AID 1919968; active = well fitted curve in the direction sought with a large enough effect in the repeat runs; an effect the other way counts as inactive or inconclusive; note: nearly all actives have a fitted effect of over 55% in size; note: potency is the fitted concentration of half-maximal effect)
In short: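 Cytotoxicity was multiplexed with the Nrf2/ARE luciferase assay in the same wells. Stably transfected HaCaT keratinocytes were treated with test compounds for 23 h at 37 C. Cell viability was then measured by CellTiter-Fluor fluorescence.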

[2] = Nuclear factor erythroid 2-related factor 2/antioxidant responsive element (Nrf2/ARE) small molecule agonists: luciferase reporter gene qHTS assay in human keratinocytes (AID 1919969); note: nearly all actives have a fitted effect of over 35% in size; note: potency is the fitted concentration of half-maximal effect
[3] = molecular target: Gonadotropin-releasing hormone receptor (Homo sapiens) (UniProt P30968); test: Human gonadotropin-releasing hormone receptor (GnRHR) small molecule agonists, calcium flux assay in GnRHR-HEK293 cells (AID 1920063); note: nearly all actives have a fitted effect of over 35% in size
In short: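 Agonist activity was measured as intracellular calcium flux in HEK293 cells engineered to stably express human GnRHR. After dye loading for 1 hour at 37 C, compounds in DMSO were added and fluorescence was followed for 3 minutes.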

[4] = molecular target: KiSS-1 receptor (Homo sapiens) (UniProt Q969F8); test: Human kisspeptin (KISS1R) small molecule agonists, calcium flux assay in KISS1R-HEK293 cells (AID 1920064; active = well fitted curve in the direction sought with a large enough effect in the repeat runs; an effect the other way counts as inactive or inconclusive)
In short: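 Agonist activity is monitored as intracellular calcium rise in engineered HEK293 cells carrying human KISS1R. Cells are dye-loaded for 1 h at 37 C before compound addition, and fluorescence is recorded for 3 min.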

[5] = G protein-coupled receptor (GPCR) small molecule agonists, calcium flux assay: HEK293 wild type cell line counter screen (AID 1920065)
In short: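 Seed cells, incubate 18 h (37 C, 5% CO2); add calcium dye, 1 h at 37 C; pin-transfer compounds, ATP control or DMSO; read fluorescence 480/540 nm each second for 3 min.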

[6] = p53 small molecule agonists, cell-based qHTS assay with human liver microsomes (AID 1963577);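 note: p53 response element beta-lactamase reporter cells with liver microsomes plus NADPH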
In short: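 16 h, 37 C exposure of p53RE-bla cells to compounds with human liver microsomes and NADPH (0.5 mg/mL final each); detection via LiveBLAzer mixture, 2 h dark at room temperature.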

[7] = p53 small molecule agonists, cell-based qHTS assay with rat liver microsomes (AID 1963578)
In short: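 With rat liver microsomes and NADPH present (0.5 mg/mL final each), p53RE-bla cells are treated with compound for 16 h at 37 C. LiveBLAzer detection mixture is then applied for 2 h at room temperature in the dark.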

[8] = p53 small molecule agonists, cell-based qHTS assay with human liver microsomes: qHTS cell viability counter screen (AID 1963579); note: nearly all actives have a fitted effect of over 45% in size
In short: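 In this multiplexed counter screen, the reporter plates were subsequently treated with CellTiter-Glo so that cell viability, reflected by luminescence, could be recorded for p53RE-bla cells dosed 16 h with compounds under microsomal activation (HLM and NADPH).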

[9] = p53 small molecule agonists, cell-based qHTS assay with rat liver microsomes: qHTS cell viability counter screen (AID 1963580); note: nearly all actives have a fitted effect of over 45% in size
In short: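 After the beta-lactamase ratio was read, CellTiter-Glo was added to the same wells and luminescence measured at 30 min; cells had been treated 16 h at 37 C with compounds, rat liver microsomes and NADPH (0.5 mg/mL final each).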

[10] = p53 small molecule agonists, cell-based qHTS assay: qHTS cell viability counter screen (AID 1963581); note: nearly all actives have a fitted effect of over 45% in size
In short: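 Viability was counter-screened in parallel with the p53 agonist reporter by measuring intracellular ATP luminescence in the same HCT-116 p53RE-bla wells after 16 h compound treatment at 37 C.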

[11] = molecular target: 5-hydroxytryptamine receptor 2A (Homo sapiens) (UniProt P28223); test: 5-hydroxytryptamine receptor 2A (HTR2A) small molecule antagonists, cell-based qHTS assay (AID 1963586); note: nearly all actives have a fitted effect of over 45% in size
In short: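 CHO cells stably expressing human HTR2A were plated for 18 h at 37 C, then loaded with calcium dye for 1 h. Compounds were preincubated 5 min at room temperature before DOI (4 nM solution) was added. Kinetic fluorescence was read for 3 min.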

[12] = molecular target: Muscarinic acetylcholine receptor M1 (Homo sapiens) (UniProt P11229); test: Cholinergic receptor muscarinic 1 (CHRM1) small molecule antagonists, cell-based qHTS assay (AID 1963588); note: nearly all actives have a fitted effect of over 40% in size; note: potency is the fitted concentration of half-maximal effect
In short: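 Compounds were tested at 15 concentrations in three independent runs. Dye-loaded CHRM1-CHO cells were exposed 5 min at room temperature before stimulation by acetylcholine added at 50nM. Intracellular calcium was read kinetically on FDSS for 3 min.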

[13] = molecular target: Muscarinic acetylcholine receptor M1 (Homo sapiens) (UniProt P11229); test: Cholinergic receptor muscarinic 1 (CHRM1) small molecule agonists, cell-based qHTS assay (AID 1963589); note: nearly all actives have a fitted effect of over 35% in size
In short: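 Cells were plated and incubated 18 h at 37 C/5% CO2, loaded with calcium dye for 1 h at 37 C, then treated with compounds in DMSO. Fluorescence was recorded kinetically at 1 sec intervals.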

[14] = molecular target: Beta-2 adrenergic receptor (Homo sapiens) (UniProt P07550); test: Adrenergic beta2 receptor (ADRB2) small molecule antagonists, cell-based qHTS assay (AID 1963592); note: series mostly up to about 92 µM; nearly all actives have a fitted effect of over 50% in size
In short: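 Assay format: CHO-ADRB2 cells, 18-20hr seeding at 37C/5% CO2, then compound plus 1nM isoproterenol agonist mix for 0.5hr RT. Homogeneous time-resolved fluorescence cAMP detection after 1hr, expressed as 665/615 nm ratio.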

[15] = molecular target: D(2) dopamine receptor (Homo sapiens) (UniProt P14416); test: Dopamine D2 receptor (DRD2) small molecule agonists, cell-based qHTS assay (AID 1963594); note: nearly all actives have a fitted effect of over 35% in size
In short: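 HEK293 cells stably expressing human DRD2, pre-treated with PDE inhibitor Ro20-1724 (0.1 mM final) and compound 10 min at room temperature, then stimulated with NKH477 (200nM […]) for 30 min. cAMP read by HTRF (665/620 nm).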

[16] = molecular target: D(2) dopamine receptor (Homo sapiens) (UniProt P14416); test: Dopamine D2 receptor (DRD2) small molecule antagonists, cell-based qHTS assay (AID 1963595; active = well fitted inhibition curve with a large enough effect in the signal ratio in the repeat runs, with a control signal flat; the % refers to the signal ratio)
In short: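 DRD2-HEK293; 0.1 mM Ro20-1724; cpd 10 min RT; NKH477 200 nM + quinpirole 12 nM, 30 min RT; HTRF cAMP (cAMP-d2/anti-cAMP cryptate), 665/620 nm ratio after 1 h.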

[17] = molecular target: 5-hydroxytryptamine receptor 2A (Homo sapiens) (UniProt P28223); test: 5-hydroxytryptamine receptor 2A (HTR2A) small molecule agonists, cell-based qHTS assay (AID 1963587); note: nearly all actives have a fitted effect of over 30% in size
In short: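 CHO cells stably expressing human HTR2A, plated 18 h, loaded with calcium dye 1 h at 37 C. Agonist mode: compounds added and intracellular calcium fluorescence recorded kinetically for 2 min at 1 sec intervals.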

[18] = cAMP Responsive Elements (CRE) small molecule antagonists, cell-based qHTS assay (AID 1963591; active = well fitted inhibition curve with a large enough effect in the signal ratio in the repeat runs, not every such curve was filed as active; the % refers to the signal ratio)
In short: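 Cells (CRE-bla HEK 293T, DMEM with 10% dialyzed FBS and 25 mM HEPES) are seeded and incubated 18 h. Compounds are added with NKH477 agonist at 0.25 uM final for 3 h, then FRET substrate for 2 h.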

[19] = cAMP Responsive Elements (CRE) small molecule agonists, cell-based qHTS assay (AID 1963590)
In short: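 Cells carrying a CRE-driven beta-lactamase reporter (HEK 293T) are seeded, incubated overnight (18 h), and treated with test compounds for 3 h at 37 C; reporter activity is then detected with a FRET substrate after 2 h at room temperature.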

[20] = p53 small molecule agonists, cell-based qHTS assay (AID 1963582; active = well fitted activation curve with a large enough effect in the signal ratio in the repeat runs, not every such curve was filed as active; the % refers to the signal ratio)
In short: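 Cells carrying a p53-responsive bla reporter are treated with test compounds for 16 h at 37 C; beta-lactamase activity is then detected with LiveBLAzer B/G FRET substrate after 2 h at room temperature.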

Measured: Potency

Chain of Gonadotropin-releasing hormone receptor (Homo sapiens) (P30968 whole entry, looked up): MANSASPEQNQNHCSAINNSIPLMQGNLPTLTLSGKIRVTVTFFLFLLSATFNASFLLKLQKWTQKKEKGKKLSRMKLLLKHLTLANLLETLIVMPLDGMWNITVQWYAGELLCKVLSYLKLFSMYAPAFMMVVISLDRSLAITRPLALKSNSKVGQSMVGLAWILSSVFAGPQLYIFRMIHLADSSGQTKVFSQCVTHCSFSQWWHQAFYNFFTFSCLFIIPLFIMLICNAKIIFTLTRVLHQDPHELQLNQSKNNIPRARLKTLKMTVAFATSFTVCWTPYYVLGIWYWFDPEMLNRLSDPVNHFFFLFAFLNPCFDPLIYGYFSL
Chain of 5-hydroxytryptamine receptor 2A (Homo sapiens) (P28223 whole entry, looked up): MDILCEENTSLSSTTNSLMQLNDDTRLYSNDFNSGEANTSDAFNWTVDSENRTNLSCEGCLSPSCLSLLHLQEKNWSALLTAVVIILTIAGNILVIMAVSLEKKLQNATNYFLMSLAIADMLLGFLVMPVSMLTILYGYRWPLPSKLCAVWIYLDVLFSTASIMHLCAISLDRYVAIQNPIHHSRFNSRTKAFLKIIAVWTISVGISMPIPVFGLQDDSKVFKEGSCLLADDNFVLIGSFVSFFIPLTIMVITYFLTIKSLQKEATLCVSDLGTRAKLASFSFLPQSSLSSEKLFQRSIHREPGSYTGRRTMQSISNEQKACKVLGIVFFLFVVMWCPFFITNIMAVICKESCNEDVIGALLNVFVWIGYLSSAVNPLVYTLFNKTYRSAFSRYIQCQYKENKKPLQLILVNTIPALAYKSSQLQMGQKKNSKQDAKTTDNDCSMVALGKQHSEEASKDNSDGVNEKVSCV
Chain of KiSS-1 receptor (Homo sapiens) (Q969F8 whole entry, looked up): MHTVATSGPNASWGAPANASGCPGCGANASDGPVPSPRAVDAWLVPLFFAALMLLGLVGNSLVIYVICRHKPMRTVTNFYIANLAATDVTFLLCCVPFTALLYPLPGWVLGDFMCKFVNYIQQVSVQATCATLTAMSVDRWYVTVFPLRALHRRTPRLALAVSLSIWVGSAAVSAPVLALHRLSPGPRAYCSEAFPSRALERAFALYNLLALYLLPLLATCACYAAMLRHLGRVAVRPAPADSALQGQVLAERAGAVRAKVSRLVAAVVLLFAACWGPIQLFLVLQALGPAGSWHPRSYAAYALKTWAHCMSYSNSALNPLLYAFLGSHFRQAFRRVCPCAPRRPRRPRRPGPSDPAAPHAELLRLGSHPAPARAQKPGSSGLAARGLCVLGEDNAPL
Chain of D(2) dopamine receptor (Homo sapiens) (P14416 whole entry, looked up): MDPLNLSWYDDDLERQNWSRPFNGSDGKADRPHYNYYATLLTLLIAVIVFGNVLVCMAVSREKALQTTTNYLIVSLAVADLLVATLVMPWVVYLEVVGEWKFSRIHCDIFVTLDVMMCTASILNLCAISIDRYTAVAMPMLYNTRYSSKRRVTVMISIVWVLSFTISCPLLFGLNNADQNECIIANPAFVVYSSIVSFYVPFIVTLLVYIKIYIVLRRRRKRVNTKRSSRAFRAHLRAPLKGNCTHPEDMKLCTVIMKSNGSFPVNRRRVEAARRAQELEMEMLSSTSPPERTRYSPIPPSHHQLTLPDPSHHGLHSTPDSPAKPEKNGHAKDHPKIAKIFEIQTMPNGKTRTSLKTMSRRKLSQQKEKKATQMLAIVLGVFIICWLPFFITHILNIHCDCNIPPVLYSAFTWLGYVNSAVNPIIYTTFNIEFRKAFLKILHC
Chain of Beta-2 adrenergic receptor (Homo sapiens) (P07550 whole entry, looked up): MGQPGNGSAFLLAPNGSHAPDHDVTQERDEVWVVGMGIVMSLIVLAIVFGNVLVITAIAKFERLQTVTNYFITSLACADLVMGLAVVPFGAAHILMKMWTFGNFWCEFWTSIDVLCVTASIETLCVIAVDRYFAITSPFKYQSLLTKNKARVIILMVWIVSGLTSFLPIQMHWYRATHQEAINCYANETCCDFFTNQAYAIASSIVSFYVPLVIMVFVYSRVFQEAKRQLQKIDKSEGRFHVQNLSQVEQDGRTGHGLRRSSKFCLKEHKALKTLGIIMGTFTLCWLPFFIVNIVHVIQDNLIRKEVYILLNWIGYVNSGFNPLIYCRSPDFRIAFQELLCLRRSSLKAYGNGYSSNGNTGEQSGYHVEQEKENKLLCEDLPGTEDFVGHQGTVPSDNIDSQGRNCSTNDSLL
Chain of Muscarinic acetylcholine receptor M1 (Homo sapiens) (P11229 whole entry, looked up): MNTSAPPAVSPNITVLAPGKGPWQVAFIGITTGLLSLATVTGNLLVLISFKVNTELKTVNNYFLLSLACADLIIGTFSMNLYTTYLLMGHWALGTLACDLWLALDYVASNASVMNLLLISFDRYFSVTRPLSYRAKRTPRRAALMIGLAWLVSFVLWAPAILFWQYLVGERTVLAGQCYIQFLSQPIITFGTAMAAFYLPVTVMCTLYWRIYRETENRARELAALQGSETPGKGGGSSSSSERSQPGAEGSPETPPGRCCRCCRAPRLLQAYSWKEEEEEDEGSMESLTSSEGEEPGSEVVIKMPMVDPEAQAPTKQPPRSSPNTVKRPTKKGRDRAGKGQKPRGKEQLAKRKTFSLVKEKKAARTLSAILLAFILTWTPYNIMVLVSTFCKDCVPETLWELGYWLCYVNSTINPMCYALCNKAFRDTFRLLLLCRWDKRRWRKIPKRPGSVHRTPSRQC

c1ccc2c(c1)Sc1ccccc1N2CC1CN2CCC1CC2 (stereo not drawn)
active: [1] 33.5 µM
inactive: [2] | [3] | [4] | [5] | [6] | [7] | [8] | [9] | [10] | [11] | [12] | [13] | [14] | [15] | [16]

CCc1ccc(C(=O)NN(C(=O)c2cc(C)cc(C)c2)C(C)(C)C)cc1
active: [12] 2.98 µM
inactive: [1] | [2] | [3] | [4] | [5] | [6] | [7] | [8] | [9] | [10] | [11] | [17] | [13] | [14] | [15] | [16]

CCCC[N+](CCCC)(CCCC)CCCC
inactive: [1] | [2] | [3] | [4] | [5] | [6] | [7] | [8] | [9] | [10] | [17] | [12] | [13] | [18] | [14] | [15] | [16]

O=C(OC1CCCCC1)c1ccccc1C(=O)OC1CCCCC1
inactive: [1] | [2] | [3] | [4] | [5] | [6] | [7] | [8] | [9] | [10] | [11] | [17] | [12] | [13] | [18] | [14] | [15]

C=CCC1=C(C)[C@@H](OC(=O)[C@@H]2[C@@H](C=C(C)C)C2(C)C)CC1=O
active: [2] 61.1 µM | [12] 16.8 µM
inactive: [1] | [3] | [4] | [5] | [6] | [7] | [8] | [9] | [10] | [11] | [17] | [13] | [15]

ClCc1ccc(Cl)cc1Cl
inactive: [1] | [2] | [3] | [4] | [5] | [6] | [7] | [8] | [9] | [10] | [11] | [17] | [12] | [13] | [19] | [18] | [14] | [15] | [16]

CCCCCCCCCCCCCCCCCCn1cc[n+](C)c1
active: [1] 19.2 µM
inactive: [2] | [3] | [4] | [5] | [6] | [7] | [8] | [9] | [10] | [17] | [13] | [14] | [15] | [16]

O=C(O)CC(Cl)C(=O)O (stereo not drawn)
inactive: [1] | [2] | [3] | [4] | [5] | [6] | [7] | [8] | [9] | [20] | [11] | [17] | [13] | [19] | [14] | [15] | [16]
